From PubChem BioAssay (NCATS)
Results filed as inconclusive are left out. Entries that show only a call come without a potency. Unmarked numbers belong to inactive results. Calls of active or inactive are those of the source. Calls follow the shape of the dose curve; as a rule, active = well fitted inhibition curve with a large enough effect; inconclusive = small, poorly fitted or top-dose-only effect; inactive = no such curve, though single readings can be large or run the other way.

These molecules were tested against Retinaldehyde dehydrogenase 3 (Homo sapiens) (UniProt P47895) (assay: qHTS for Inhibitors of the Aldehyde Dehydrogenase Family (ALDH1A3) Primary screen (AID 2061315)). Settings: ALDH inhibition qHTS; series mostly up to 56 µM.

SMILES | Potency | activity change, negative = inhibition
C=C1C[C@]23C[C@H]1CC[C@H]2[C@]1(C)CC[C@H](O)[C@@](C)(C(=O)O)[C@H]1[C@@H]3C(=O)O | inactive | 
CCCOc1ccc(-c2nc(OC)c3ccccc3n2)cc1 | inactive | 
COc1cc(/C=C2\CC[C@H]3COC[C@@H](c4cc(F)c(F)c(F)c4)N3C2=O)ccc1-n1cnc(C)c1 | inactive | 
CC/C=C/C=C/C1(C)OC(CC(CO)OC)=CC1=O (stereo not given) | inactive | 
OC[C@H]1O[C@@H](OC[C@H]2O[C@@H](OC/C=C/c3ccccc3)[C@H](O)[C@@H](O)[C@@H]2O)[C@@H](O)[C@@H]1O | inactive | 
CN1[C@@H]2CC[C@H]1CC(NC(=O)n1c(=O)[nH]c3ccccc31)C2 (stereo not given in full) | inactive | 
COC1CC(=O)C23C(=O)NC(CC(C)C)C2C(C)C(C)=CC3/C=C(\C)CCCC1O (stereo not given) | inactive | 
CC1CC(=O)[C@]2(O)C(C(=O)OCCc3ccc(O)cc3)=CO[C@@H](O[C@@H]3O[C@H](CO)[C@@H](O)[C@H](O)[C@H]3O)[C@H]12 (stereo not given in full) | inactive | 
CC1CCC2C(C)(C)CC(C)(CO)C2(O)C1C(=O)O (stereo not given) | inactive | 
CC1CCC2(NC1)OC1C(O)C3C4CCC5CC(O[C@@H]6O[C@H](CO)[C@@H](O)[C@H](O)[C@H]6O[C@@H]6O[C@@H](C)[C@H](O)[C@@H](O)[C@H]6O)CCC5(C)C4CCC3(C)C1C2C (stereo not given in full) | inactive | 
C=C1CCC2C(C)(C(=O)O)CCCC2(C)C1CCC1=CCOC1=O (stereo not given) | inactive | 
C=C(C)C(=O)O[C@H]1[C@H]2C(=C)C(=O)O[C@@H]2C[C@@H](C)/C=C\C(=O)[C@](C)(O)[C@@H]1OC(C)=O | inactive | 
CC(=O)OC12CC(C)C(O)C1/C=C(/COC1OC(CO)C(O)C(O)C1O)CCC1C(/C=C(\C)C2=O)C1(C)C (stereo not given) | inactive | 
CC1(C)CC[C@]2(C(=O)O[C@@H]3O[C@H](CO)[C@@H](O)[C@H](O)[C@H]3O)CC[C@]3(C)C(=CCC4[C@@]5(C)C[C@H](O)[C@H](O[C@@H]6O[C@H](C(=O)O)[C@@H](O)[C@H](O)[C@H]6O)[C@@](C)(CO)C5CC[C@]43C)C2C1 (stereo not given in full) |  | 11% [at 11.2 µM]
CCN(Cc1cccnc1)C(=O)CN(c1ccc(OC)nc1)S(=O)(=O)c1ccccc1C | inactive | 
C=C1C[C@]23C[C@H]1CC[C@H]2[C@]1(C)CCC[C@@]2(CO)C(=O)O[C@H]([C@H]21)[C@@H]3O | inactive | 
COC(=O)C[C@H]1C(C)(C)[C@H](OC(C)=O)C2CC3=C4CC(=O)O[C@@H](c5ccoc5)[C@]4(C)CCC3[C@@]1(C)C2=O (stereo not given in full) | inactive | 
C[C@H]1[C@H](C)CC[C@]2(C(=O)O[C@@H]3O[C@H](CO)[C@@H](O)[C@H](O)[C@H]3O)CC[C@]3(C(=O)O)C(=CCC4[C@@]5(C)CC[C@H](O[C@@H]6O[C@H](CO)[C@@H](O)[C@H](O)[C@H]6O)C(C)(C)C5CC[C@]43C)[C@H]12 (stereo not given in full) | inactive | 
OC[C@H]1O[C@@H](OCCc2ccccc2)[C@H](O[C@@H]2OC[C@@H](O)[C@H](O)[C@H]2O)[C@@H](O)[C@@H]1O | inactive | 
NC(=O)C(O[C@@H]1O[C@H](CO[C@@H]2O[C@H](CO)[C@@H](O)[C@H](O)[C@H]2O)[C@@H](O)[C@H](O)[C@H]1O)c1ccccc1 (stereo not given in full) | inactive | 

SMILES | Potency | activity change, negative = inhibition
NC(=O)[C@H]1CCCCc2c1[nH]c1ccc(Cl)cc21 | inactive | 
C=C1CC[C@@H]2[C@](C)(CO)[C@H](O)CC[C@@]2(C)[C@@H]1C/C=C1/C(=O)OCC1O (stereo not given in full) | inactive | 
CC1(C)CC=C(c2cnc3ccccc3c2)c2cc(C(=O)Nc3ccc(C(=O)O)cc3)ccc21 | inactive | 
CC(CCC1(O)OC2CC3C4CC=C5CC(O[C@@H]6O[C@H](CO)[C@@H](O[C@@H]7O[C@@H](C)[C@H](O)[C@@H](O)[C@H]7O)[C@H](O)[C@H]6O[C@@H]6O[C@@H](C)[C@H](O)[C@@H](O)[C@H]6O)CCC5(C)C4CCC3(C)C2C1C)CO[C@@H]1O[C@H](CO)[C@@H](O)[C@H](O)[C@H]1O (stereo not given in full) | inactive | 
CCCCCOC(=O)Nc1nc(=O)n(C2O[C@H](C)[C@@H](O)[C@H]2O)cc1F (stereo not given in full) | inactive | 
N#Cc1cnc2cnc(NCc3cccnc3)cc2c1Nc1ccc(F)c(Cl)c1 | inactive | 
CC1OC(O[C@H]2[C@@H](O)C[C@@]3(C)C([C@H](O)C[C@]4(C)C3CC=C3C5CC(C)(C)CC[C@]5(C(=O)OC5OC(CO)C(O)C(O)C5OC5OCC(OC6OCC(OC7OCC(O)C(O)C7O)C(O)C6O)C(OC6OCC(O)(CO)C6O)C5O)CC[C@]34C)[C@]2(C)CO)C(O)C(O)C1O (stereo not given in full) |  | -4.53% [at 11.2 µM]
CN(C)CCn1cc(S(=O)(=O)c2cccc(F)c2)c2cccnc21 | inactive | 
CCOC(=O)c1c(C)nn(-c2cccc([N+](=O)[O-])c2)c1C | inactive | 
CC(=O)OC1CC(C)(C(=O)O)CC2C3=CC(=O)C4C5(C)CCC(OC6OC(C(=O)O)C(O)C(O)C6OC6OC(C(=O)O)C(O)C(O)C6O)C(C)(C)C5CCC4(C)C3(C)CCC12C (stereo not given) | inactive | 
C/C(=C/CO)CC[C@H]1[C@]2(C)C[C@H](O)CC(C)(C)[C@H]2CC[C@]1(C)O | inactive | 
O=C(O)CC(CCc1ccccc1)OC1OC(CO)C(O)C(O)C1O (stereo not given) | inactive | 
COC1CCCC/C(C)=C/C2C=C(C)C(C)C3C(CC(C)C)NC(=O)C23C(=O)C1 (stereo not given) | inactive | 
CC1=C[C@H](O)[C@H]2C(C)(C)CCC[C@]2(C)[C@@]1(O)CO | inactive | 
CC/C=C\CC1C(=O)C=CC1(CCCCC1CCC(=O)O1)OC(C)=O (stereo not given) | inactive | 
C[C@]12C[C@@H](O)[C@@H]3C[C@@]1(O[C@@H]1O[C@H](CO)[C@@H](O)[C@H](O)[C@H]1O)[C@]3(COC(=O)c1ccccc1)C(=O)O2 | inactive | 
C=C1[C@@H]2[C@H]3OC(=O)C(=C)[C@@H]3CC[C@@](C)(O)[C@@H]2C[C@@H]1O[C@@H]1O[C@H](CO)[C@@H](O)[C@H](O)[C@H]1O | inactive | 
C=C(C)[C@H]1CC[C@]2(C(=O)O)CC[C@]3(C)C(CCC4[C@@]5(C)CCC(=O)C(C)(C)C5CC[C@]43C)C12 (stereo not given in full) | inactive | 
C=C1C[C@]23C[C@H]1CC[C@H]2[C@@]12C=C[C@H](O)[C@@](C)(C(=O)O1)[C@H]2[C@@H]3C(=O)O | inactive | 
CC1CC(=O)C2=C(CCC3(O)C(O)c4c(O)cccc4C(=O)C23O)C1 (stereo not given) | inactive | 
